# PubChem BioAssay (EPA / NIEHS)
# Results filed as inconclusive are left out. Activity calls are given as the source filed them. Rule for the calls, unless noted: active = hit-call score of the fitted dose curve at least 0.9, where 1 is the maximum; inconclusive = response in the unintended direction; inactive = score below 0.9.
# Assays:
# THRA (gene 7067) = THRA (gene 7067) (UniProt P10827); experiment: TOX21_TRA_COA_Antagonist_Followup_ratio: Tox21 Thyroid Hormone Receptor alpha Antagonism through Coactivator Recruitment Follow-Up Assay, Ratio (AID 2283953)
# THRA (gene 7067), sequence (P10827 whole entry, looked up, the tested form may be a part): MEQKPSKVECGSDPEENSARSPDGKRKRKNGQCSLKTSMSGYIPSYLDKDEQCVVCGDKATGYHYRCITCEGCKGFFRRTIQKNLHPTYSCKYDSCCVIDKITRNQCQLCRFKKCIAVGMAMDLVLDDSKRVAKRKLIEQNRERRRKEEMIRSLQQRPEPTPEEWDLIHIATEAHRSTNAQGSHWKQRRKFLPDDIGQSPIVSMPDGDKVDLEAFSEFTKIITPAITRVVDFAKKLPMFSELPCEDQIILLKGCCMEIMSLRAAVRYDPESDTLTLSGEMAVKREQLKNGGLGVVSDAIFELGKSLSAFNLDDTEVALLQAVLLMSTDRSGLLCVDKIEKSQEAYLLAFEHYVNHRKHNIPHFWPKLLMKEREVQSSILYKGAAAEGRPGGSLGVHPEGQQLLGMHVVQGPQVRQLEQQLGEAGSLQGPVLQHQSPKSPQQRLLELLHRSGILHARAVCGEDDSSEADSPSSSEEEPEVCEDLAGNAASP
# Summary of the method: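 We measured antagonism of T3-type coactivator recruitment using a TR-FRET ratio (emission 520 and 495 nm) between a Tb-labelled anti-GST antibody on TRα LBD (2.5 nM) and SRC-2 peptide (200 nM). Activity was scaled between DMSO and T3 wells.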
# THRB (gene 7068) [1] = biological target: THRB (gene 7068) (UniProt P10828); experiment: TOX21_TRB_BLA_Antagonist_Followup_ratio: Tox21 Thyroid Hormone Receptor beta Antagonism Beta-lactamase (BLA) Follow-Up Assay, Ratio (AID 2283958)
# THRB (gene 7068), sequence (P10828 whole entry, looked up, the tested form may be a part): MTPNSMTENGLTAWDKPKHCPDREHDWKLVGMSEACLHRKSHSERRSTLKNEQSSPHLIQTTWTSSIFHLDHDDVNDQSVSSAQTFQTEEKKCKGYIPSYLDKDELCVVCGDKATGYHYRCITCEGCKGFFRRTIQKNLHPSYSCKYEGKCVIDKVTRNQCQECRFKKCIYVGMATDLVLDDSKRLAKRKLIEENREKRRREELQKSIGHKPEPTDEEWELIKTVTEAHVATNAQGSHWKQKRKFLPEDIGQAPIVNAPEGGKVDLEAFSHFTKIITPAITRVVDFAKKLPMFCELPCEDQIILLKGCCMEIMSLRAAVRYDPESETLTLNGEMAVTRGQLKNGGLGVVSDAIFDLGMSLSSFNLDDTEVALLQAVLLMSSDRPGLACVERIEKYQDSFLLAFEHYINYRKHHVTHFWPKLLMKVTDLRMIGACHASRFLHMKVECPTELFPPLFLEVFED
# Summary of the method: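 Read-out: blue/green (460:530 nm) ratio of cleaved to uncleaved CCF4-AM after 2 h at room temperature, fitted against DMSO baseline. HEK293T UAS-bla cells carrying GAL4-human TRβ LBD were exposed 18 h, 37C/5% CO2.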
# [2] = TOX21_TRB_BLA_Antagonist_Followup_viability: Viability Assessment in the Tox21 Thyroid Hormone Receptor beta Antagonism Beta-lactamase (BLA) Follow-Up Assay (AID 2283961)
# Summary of the method: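 HEK293T cells stably expressing GAL4-DBD/human TRβ-LBD with UAS-bla reporter, 3,000 cells/well in phenol red-free DMEM, 2% charcoal-stripped FBS. Compounds at 11 concentrations in triplicate, 18 h at 37C/5% CO2; viability by CellTiter-Glo luminescence after 30 min at room temperature.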
# THRB (gene 7068) [3] = biological target: THRB (gene 7068) (UniProt P10828); experiment: TOX21_TRB_COA_Antagonist_Followup_ratio: Tox21 Thyroid Hormone Receptor beta Antagonism through Coactivator Recruitment Follow-Up Assay, Ratio (AID 2283967)
# Summary of the method: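 GST-TRb LBD 5.0 nM + 0.10% BSA, compound added; fluorescein-SRC-2 peptide 200 nM, Tb-anti-GST Ab 2 nM. TR-FRET, ex 340 / em 520:495 ratio. Norm: DMSO 0%, T3 100%.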
# [4] = biological target: Retinoic acid receptor RXR-alpha (Homo sapiens) (UniProt P19793); experiment: TOX21_TR_RXR_BLA_Antagonist_Followup_ratio: Tox21 Thyroid Hormone Receptor beta Retinoid X Receptor alpha (RXRa) Antagonism Beta-lactamase (BLA) Follow-Up Assay, Ratio (AID 2283972)
# Retinoic acid receptor RXR-alpha (Homo sapiens), sequence (P19793 whole entry, looked up): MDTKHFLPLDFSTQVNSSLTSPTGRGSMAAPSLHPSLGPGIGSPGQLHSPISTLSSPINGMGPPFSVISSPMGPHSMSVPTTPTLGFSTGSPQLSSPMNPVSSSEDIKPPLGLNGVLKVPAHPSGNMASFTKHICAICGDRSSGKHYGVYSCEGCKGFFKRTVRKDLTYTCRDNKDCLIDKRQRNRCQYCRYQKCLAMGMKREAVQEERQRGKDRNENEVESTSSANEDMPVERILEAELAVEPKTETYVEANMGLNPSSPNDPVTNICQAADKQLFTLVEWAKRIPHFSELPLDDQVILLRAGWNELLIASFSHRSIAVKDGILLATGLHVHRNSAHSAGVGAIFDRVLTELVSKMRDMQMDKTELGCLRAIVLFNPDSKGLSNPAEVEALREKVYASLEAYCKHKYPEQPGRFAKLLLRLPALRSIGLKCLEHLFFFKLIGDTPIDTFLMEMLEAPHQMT
# Summary of the method: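 RXRa-UAS-bla HEK293T cells in phenol red-free DMEM with 2% charcoal-stripped FBS; compounds at 11 concentrations in triplicate, 16 h at 37C. LiveBLAzer FRET-B/CCF4-AM substrate 2 h at room temperature; read as 460:530 nm ratio versus DMSO.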
# [5] = CPHEA_Stoker_NIS_Cytotoxicity: Cytotoxicity Assessment for CPHEA's Radioactive Iodide Uptake (RAIU) Assay for Sodium/Iodide Symporter (NIS) Inhibition, Stoker and Laws Labs (AID 2283897);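 for AC50: active means loss of ATP signal versus DMSO meaning cytotoxicity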
# Summary of the method: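 ATP luminescence (Cell Titer Glo) measured viability, with loss of signal normalized to DMSO controls. Cells: hNIS-HEK293T-EPA, seeded 40 hours prior. Dosing: 0.001–100uM, 2 hours, room temperature, uptake buffer pH 7.4.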
# [6] = biological target: Thyroid hormone receptor alpha (Rattus norvegicus) + Thyroid hormone receptor beta (Rattus norvegicus) (UniProt P18113+P63059); experiment: TOX21_TR_LUC_GH3_Antagonist_Followup: Tox21 GH3 Thyroid Hormone Receptor Antagonism Luciferase Follow-Up Assay (AID 2283942)
# Summary of the method: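 Luminescence read-out (ONE-Glo, 30 min at room temperature) in GH3 reporter cells challenged with 1.0 nM T3 final. Compounds ran at 92 uM to 5nM over 15 concentrations for 24 h; DMSO served as negative control and baseline.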
# PGR (gene 5241) [7] = biological target: PGR (gene 5241) (UniProt P06401); experiment: TOX21_PR_BLA_Followup_Antagonist_ratio: Tox21 HEK293 Progesterone Receptor (PR) Antagonism Beta-lactamase Follow-Up Assay, Ratio (AID 2283934)
# PGR (gene 5241), sequence (P06401 whole entry, looked up, the tested form may be a part): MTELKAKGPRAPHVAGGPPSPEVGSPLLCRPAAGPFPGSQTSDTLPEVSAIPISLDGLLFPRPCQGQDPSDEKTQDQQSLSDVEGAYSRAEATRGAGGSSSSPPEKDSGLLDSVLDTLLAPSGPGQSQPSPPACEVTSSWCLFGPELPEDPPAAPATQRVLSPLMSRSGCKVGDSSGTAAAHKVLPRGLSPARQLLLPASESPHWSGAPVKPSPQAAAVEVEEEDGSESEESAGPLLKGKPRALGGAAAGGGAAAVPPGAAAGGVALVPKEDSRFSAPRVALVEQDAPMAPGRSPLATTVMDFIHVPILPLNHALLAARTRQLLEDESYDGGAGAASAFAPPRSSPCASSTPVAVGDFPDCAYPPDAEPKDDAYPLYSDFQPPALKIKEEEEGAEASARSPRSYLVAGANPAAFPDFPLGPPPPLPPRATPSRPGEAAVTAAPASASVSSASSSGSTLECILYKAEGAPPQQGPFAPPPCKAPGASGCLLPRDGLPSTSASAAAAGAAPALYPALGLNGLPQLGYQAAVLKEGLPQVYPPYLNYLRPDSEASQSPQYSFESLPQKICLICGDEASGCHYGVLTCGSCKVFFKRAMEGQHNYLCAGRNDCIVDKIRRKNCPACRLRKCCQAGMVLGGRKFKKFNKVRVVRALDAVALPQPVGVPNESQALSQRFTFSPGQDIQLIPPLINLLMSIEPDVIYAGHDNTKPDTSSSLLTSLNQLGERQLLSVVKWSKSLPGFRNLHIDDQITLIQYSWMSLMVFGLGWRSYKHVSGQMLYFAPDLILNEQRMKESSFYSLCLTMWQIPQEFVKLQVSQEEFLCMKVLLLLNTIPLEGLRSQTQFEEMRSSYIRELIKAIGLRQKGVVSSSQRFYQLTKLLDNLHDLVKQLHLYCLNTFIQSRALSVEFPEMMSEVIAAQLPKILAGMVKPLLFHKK
# Summary of the method: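 Read-out: blue/green beta-lactamase FRET ratio (cleaved ch2 over uncleaved ch1), fitted relative to DMSO baseline. Cells: PR-UAS-bla HEK293T, GAL4-UAS reporter, stimulated with 1 nM R5020 final; 16 hr compound exposure, 37C.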
# [8] = TOX21_PR_BLA_Followup_Agonist_viability: Viability Assessment in the Tox21 HEK293 Progesterone Receptor (PR) Agonism Beta-lactamase Follow-Up Assay (AID 2283935);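 note: signal loss means lower viability so actives are cytotoxic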
# Summary of the method: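 Luminescent ATP quantitation (CellTiter-Glo, 30 min, room temperature) in the same wells as the beta-lactamase read, on PR-UAS-bla HEK293T cells exposed to compound for 16 hr at 37C in 2% charcoal-stripped serum.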
# PGR (gene 5241) [9] = biological target: PGR (gene 5241) (UniProt P06401); experiment: TOX21_PR_LUC_Followup_Antagonist: Tox21 HEK293 Progesterone Receptor (PR) Antagonism Luciferase Follow-Up Assay (AID 2283938);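 note: curve fitted upward as signal gain over DMSO baseline despite antagonist label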
# Summary of the method: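 HEK293-PR-A-luc cells were precultured 5 days in medium with 10% charcoal-stripped FBS, seeded 3,000/well, then exposed to compounds in DMSO for 16 h at 37C. Luciferase was read by ONE-Glo luminescence after 30 min at room temperature.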
# [10] = TOX21_PR_LUC_Followup_Antagonist_viability: Viability Assessment in the Tox21 HEK293 Progesterone Receptor (PR) Antagonism Luciferase Follow-Up Assay (AID 2283940)
# Summary of the method: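 Read-out: CellTiter-Glo ATP luminescence, loss of signal taken as reduced viability. Cells: HEK293-PR-A-luc, 3,000/well, 5 h settling, then 16 h compound exposure at 37C, 0% CO2.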
# [11] = TOX21_PR_LUC_Followup_Agonist_viability: Viability Assessment in the Tox21 HEK293 Progesterone Receptor (PR) Agonism Luciferase Follow-Up Assay (AID 2283941);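 note: loss of signal means cytotoxicity so actives lower viability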
# Summary of the method: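 Cytotoxicity counter-screen: ATP content by CellTiter-Glo luminescence, loss of signal = reduced viability. HEK293-PR-A-luc, 3,000 cells/well, compound exposure 16 h, 37C.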
# PGR (gene 5241) [12] = biological target: PGR (gene 5241) (UniProt P06401); experiment: TOX21_PR_BLA_Followup_Agonist_ratio: Tox21 HEK293 Progesterone Receptor (PR) Agonism Beta-lactamase Follow-Up Assay, Ratio (AID 2283933)
# Summary of the method: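 Read-out: ratio of cleaved (ch2) to uncleaved (ch1) beta-lactamase substrate fluorescence, gain-of-signal relative to DMSO baseline. Cells: PR-UAS-bla HEK293T, 2% charcoal-stripped FBS; compound exposure 16 hr, 37C; substrate 2 hr, RT.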
# PGR (gene 5241) [13] = biological target: PGR (gene 5241) (UniProt P06401); experiment: TOX21_PR_LUC_Followup_Agonist: Tox21 HEK293 Progesterone Receptor (PR) Agonism Luciferase Follow-Up Assay (AID 2283937; active = hit-call score of the fitted dose curve at least 0.9, where 1 is the maximum; inactive = score below 0.9)
# Summary of the method: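 Luminescence read-out (ONE-Glo, 30 min at room temperature) of PR-driven luciferase in HEK293-PR-A-luc cells after 16 h compound exposure at 37C; gain of signal fitted relative to DMSO baseline.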
smiles,measurement,setting,value
Cc1oncc1C(=O)Nc1ccc(C(F)(F)F)cc1,outcome,THRA (gene 7067),inactive
same,outcome,THRB (gene 7068) [1],inactive
same,outcome,[2],inactive
same,outcome,THRB (gene 7068) [3],inactive
same,outcome,[4],inactive
CN(C)c1ccc(C(=N)c2ccc(N(C)C)cc2)cc1,outcome,[5],inactive
CC(C)(C)c1ccc(OC(=O)c2ccccc2O)cc1,outcome,[5],inactive
CC/C=C\C/C=C\C/C=C\CCCCCCCC(=O)O,outcome,[5],inactive
C1CN(SSN2CCOCC2)CCO1,outcome,[5],inactive
CCCCCCCC[N+](C)(CCCCCCCC)CCCCCCCC,AC50,[5],50 µM (active)
O=c1cc(-c2ccccc2)oc2ccccc12,outcome,[5],inactive
Oc1ccc(Cl)cc1Cc1cc(Cl)ccc1O,AC50,[5],50 µM (active)
same,AC50,[6],18.7 µM (active)
same,outcome,THRA (gene 7067),inactive
same,AC50,THRB (gene 7068) [1],38.3 µM (active)
same,AC50,[2],23.5 µM (active)
same,AC50,THRB (gene 7068) [3],38.3 µM (active)
same,AC50,[4],38.3 µM (active)
C[C@]12CCC(=O)C=C1CC[C@@H]1[C@@H]2C(=O)C[C@@]2(C)[C@H]1CC[C@]2(O)C(=O)CO,outcome,PGR (gene 5241) [7],inactive
same,outcome,[8],inactive
same,outcome,PGR (gene 5241) [9],inactive
c1ccc2c(c1)ccc1cc3c(ccc4ccccc43)cc12,outcome,[5],inactive
C[C@]12C=CC(=O)C=C1CC[C@@H]1[C@@H]2[C@@H](O)C[C@@]2(C)[C@H]1CC[C@]2(O)C(=O)CO,outcome,PGR (gene 5241) [7],inactive
same,outcome,[8],inactive
same,outcome,[10],inactive
same,outcome,[11],inactive
O=C(C=Cc1ccccc1)OCc1ccccc1,outcome,[5],inactive
CCOC(=O)Cc1cccc2ccccc12,outcome,[5],inactive
CCCCCCCCCCOS(=O)(=O)O,outcome,[5],inactive
CC(C)(c1cc(Br)c(OCCO)c(Br)c1)c1cc(Br)c(OCCO)c(Br)c1,outcome,PGR (gene 5241) [12],inactive
same,AC50,PGR (gene 5241) [7],13.4 µM (active)
same,AC50,[8],32.2 µM (active)
same,outcome,PGR (gene 5241) [13],inactive
same,AC50,PGR (gene 5241) [9],12.8 µM (active)
same,outcome,[10],inactive
same,outcome,[11],inactive
COCc1c(C(C)C)nc(C(C)C)c(/C=C/[C@@H](O)C[C@@H](O)CC(=O)O)c1-c1ccc(F)cc1,outcome,[6],inactive
same,outcome,THRA (gene 7067),inactive
same,outcome,THRB (gene 7068) [1],inactive
same,outcome,[2],inactive
same,outcome,THRB (gene 7068) [3],inactive
CCC(=O)Oc1ccc(/C(CC)=C(\CC)c2ccc(OC(=O)CC)cc2)cc1,AC50,PGR (gene 5241) [7],9.26 µM (active)
same,outcome,[8],inactive
same,AC50,PGR (gene 5241) [9],16.5 µM (active)
same,outcome,[10],inactive
same,outcome,[11],inactive
CO[Si](OC)(OC)c1ccccc1,outcome,[5],inactive
CCOC(=O)c1ccccc1C(=C1C=C(Br)C(=O)C(Br)=C1)c1cc(Br)c(O)c(Br)c1,AC50,PGR (gene 5241) [7],24.5 µM (active)
same,outcome,[8],inactive
same,AC50,PGR (gene 5241) [9],28.9 µM (active)
same,outcome,[10],inactive
same,outcome,[11],inactive
